Measurements as given in the supplement of paper PMC8728848.
The full list was thinned out, with the strongest signals kept by preference.

How the values were obtained:
Assay in all cases: glycan array binding signal (z-score within array); higher = stronger binding
Conditions in all cases: glycan notation: IUPAC condensed, linker removed
[1] = biological target: Fuc(a1-2)Gal(b1-3)GlcNAc(b1-2)Man(a1-3)[Fuc(a1-2)Gal(b1-3)GlcNAc(b1-2)Man(a1-6)]Man(b1-4)GlcNAc(b1-4)GlcNAc
How it was run: (§1)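 Glycan array data were curated from 3228 arrays in the Consortium for Functional Glycomics database and kept only where the protein sequence was available. Glycan names were converted to IUPAC-condensed notation, and columns mapping to the same glycan were averaged. The binding signal is a within-array Z-score, averaged across arrays of the same protein sequence at different concentrations or buffers and across linkers. Negative Z-scores can be read as non-binding.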

Fuc(a1-2)Gal(b1-4)Glc = biological target: Fuc(a1-2)Gal(b1-4)Glc
How it was run: as §1

Fuc(a1-2)Gal(b1-4)Glc6S = biological target: Fuc(a1-2)Gal(b1-4)Glc6S
How it was run: as §1

Fuc(a1-2)Gal6S(b1-4)Glc = biological target: Fuc(a1-2)Gal6S(b1-4)Glc
How it was run: as §1

[2] = biological target: Fuc(a1-2)[Gal(a1-3)]Gal(b1-4)GlcNAc(b1-3)[Fuc(a1-2)[Gal(a1-3)]Gal(b1-4)GlcNAc(b1-6)]GalNAc
How it was run: as §1

[3] = biological target: Fuc(a1-2)[Gal(a1-3)]Gal(b1-4)GlcNAc(b1-6)GalNAc
How it was run: as §1

[4] = biological target: Fuc(a1-2)[GalNAc(a1-3)]Gal(b1-3)GalNAc(b1-3)Gal(a1-4)Gal(b1-4)Glc
How it was run: as §1

[5] = biological target: Fuc(a1-2)[GalNAc(a1-3)]Gal(b1-4)GlcNAc(b1-2)Man(a1-3)[Fuc(a1-2)[GalNAc(a1-3)]Gal(b1-4)GlcNAc(b1-2)Man(a1-6)]Man(b1-4)GlcNAc(b1-4)[Fuc(a1-6)]GlcNAc
How it was run: as §1

[6] = biological target: Fuc(a1-2)[GalNAc(a1-3)]Gal(b1-4)GlcNAc(b1-3)Gal(b1-4)GlcNAc
How it was run: as §1

[7] = biological target: Fuc(a1-2)[GalNAc(a1-3)]Gal(b1-4)GlcNAc(b1-3)Gal(b1-4)GlcNAc(b1-3)Gal(b1-4)GlcNAc
How it was run: as §1

[8] = biological target: Fuc(a1-2)[GalNAc(a1-3)]Gal(b1-4)GlcNAc(b1-6)GalNAc
How it was run: as §1

[9] = biological target: Fuc(a1-2)[GalNAc(a1-4)]Gal(b1-4)GlcNAc
How it was run: as §1

[10] = biological target: Fuc(a1-3)[Gal(b1-4)]GlcNAc(b1-2)Man
How it was run: as §1

[11] = biological target: Fuc(a1-3)[Gal(b1-4)]GlcNAc(b1-3)Gal(b1-4)[Fuc(a1-3)]GlcNAc(b1-3)Gal(b1-4)[Fuc(a1-3)]GlcNAc
How it was run: as §1

[12] = biological target: Fuc(a1-3)[Gal(b1-4)]GlcNAc6S
How it was run: as §1

Gal(a1-6)Glc = biological target: Gal(a1-6)Glc
How it was run: as §1

Gal(b1-3)GalNAc = biological target: Gal(b1-3)GalNAc
How it was run: as §1

[13] = biological target: Gal(b1-3)GlcNAc(b1-2)[Gal(b1-3)GlcNAc(b1-6)]Man(a1-6)[Gal(b1-3)GlcNAc(b1-2)Man(a1-3)]Man(b1-4)GlcNAc(b1-4)GlcNAc
How it was run: as §1

[14] = biological target: Gal(b1-3)GlcNAc(b1-3)Gal(b1-4)Glc
How it was run: as §1

[15] = biological target: Gal(b1-3)GlcNAc(b1-3)Gal(b1-4)GlcNAc(b1-2)[Gal(b1-3)GlcNAc(b1-3)Gal(b1-4)GlcNAc(b1-6)]Man(a1-6)[Gal(b1-3)GlcNAc(b1-3)Gal(b1-4)GlcNAc(b1-2)Man(a1-3)]Man(b1-4)GlcNAc(b1-4)[Fuc(a1-6)]GlcNAc
How it was run: as §1

[16] = biological target: Gal(b1-3)GlcNAc(b1-6)GalNAc
How it was run: as §1

[17] = biological target: Gal(b1-3)[Neu5Ac(b2-6)]GalNAc
How it was run: as §1

[18] = biological target: Gal(b1-4)GlcNAc(b1-2)Man(a1-3)[Gal(b1-4)GlcNAc(b1-2)Man(a1-6)][GlcNAc(b1-4)]Man(b1-4)GlcNAc(b1-4)[Fuc(a1-6)]GlcNAc
How it was run: as §1

[19] = biological target: Gal(b1-4)GlcNAc(b1-2)Man(a1-6)[GlcNAc(b1-2)Man(a1-3)]Man(b1-4)GlcNAc(b1-4)GlcNAc
How it was run: as §1

[20] = biological target: Gal(b1-4)GlcNAc(b1-2)Man(a1-6)[Man(a1-3)]Man(b1-4)GlcNAc(b1-4)GlcNAc
How it was run: as §1

[21] = biological target: Gal(b1-4)GlcNAc(b1-2)[Gal(b1-4)GlcNAc(b1-4)]Man(a1-3)[Gal(b1-4)GlcNAc(b1-2)[Gal(b1-4)GlcNAc(b1-6)]Man(a1-6)]Man(b1-4)GlcNAc(b1-4)GlcNAc
How it was run: as §1

[22] = biological target: Gal(b1-4)GlcNAc(b1-3)Gal(b1-3)GlcNAc
How it was run: as §1

[23] = biological target: Gal(b1-4)GlcNAc(b1-3)Gal(b1-4)GlcNAc(b1-3)Gal(b1-4)GlcNAc(b1-2)Man(a1-3)[Gal(b1-4)GlcNAc(b1-3)Gal(b1-4)GlcNAc(b1-3)Gal(b1-4)GlcNAc(b1-2)Man(a1-6)]Man(b1-4)GlcNAc(b1-4)GlcNAc
How it was run: as §1

[24] = biological target: Gal(b1-4)GlcNAc(b1-6)GalNAc
How it was run: as §1

B1: GS13686A-pdi-553-26-553 (Parabacteroides distasonis) (protein)
chain: NENPDKPTDDVNYNMNEPRLASTLRGGLIIEGNVEQRLKPLQIDFYSQMTVDGGGWGTKNYIQDDEWNNLVWEEYLKQIASINIVIRSLTEKDKDAYANTIAFARIWRVYVHTLAADKFGPMPFPAYEIVEANPPYKSLKDIYDEYFRELDAAINGFNDSAQPIFSDAGIDLIYKNDVSKWKRFANSLRLRLAVRLTEVDQEKCIAEANAAISSPAGLISDKADNAYMPPKADGSWGQDYNYTMFQITWSGPICMSKSVEKLVTNIGGVAWPQGVVNQTSGVAVSSVHPEKVDPRAPKIFQPGIENGDWKGLVYGPKAEEANTGIYQSKQCAELGFIIKDGYPYKSRPYDLFLSEEVHFLKAELYARGFIAGDAKSEYEAGVRASFATWGVTSEVDDYLTSTEKNEAGTSARYDDQQGAGNTALEKIITQKYIAGIPDLAQEGWNDKRRLNLPRLDVAVYRDQAVYNNNDKDILKSANFIKRMRYPTKESLINATEYEKGKSMLGGKGDIVSTPLWWDKNSNYCTSSK
[1]
  glycan array binding signal (z-score): 0.144
Fuc(a1-2)Gal(b1-4)Glc
  glycan array binding signal (z-score): -0.076
Fuc(a1-2)Gal(b1-4)Glc6S
  glycan array binding signal (z-score): 0.03
Fuc(a1-2)Gal6S(b1-4)Glc
  glycan array binding signal (z-score): -0.226
[2]
  glycan array binding signal (z-score): 0.003
[3]
  glycan array binding signal (z-score): 0.081
[4]
  glycan array binding signal (z-score): -0.124
[5]
  glycan array binding signal (z-score): 0.023
[6]
  glycan array binding signal (z-score): 0.224
[7]
  glycan array binding signal (z-score): 0.041
[8]
  glycan array binding signal (z-score): -0.281
[9]
  glycan array binding signal (z-score): 1.95
[10]
  glycan array binding signal (z-score): -0.253
[11]
  glycan array binding signal (z-score): -0.035
[12]
  glycan array binding signal (z-score): -0.276
Gal(a1-6)Glc
  glycan array binding signal (z-score): 0.108
Gal(b1-3)GalNAc
  glycan array binding signal (z-score): 0.011
[13]
  glycan array binding signal (z-score): 0.046
[14]
  glycan array binding signal (z-score): -0.082
[15]
  glycan array binding signal (z-score): 1.83
[16]
  glycan array binding signal (z-score): 1.97
[17]
  glycan array binding signal (z-score): 1.03
[18]
  glycan array binding signal (z-score): 1.35
[19]
  glycan array binding signal (z-score): 0.027
[20]
  glycan array binding signal (z-score): -0.04
[21]
  glycan array binding signal (z-score): 2.01
[22]
  glycan array binding signal (z-score): -0.133
[23]
  glycan array binding signal (z-score): 0.45
[24]
  glycan array binding signal (z-score): -0.056
